Paper PMC4552634, “A New Set of Chemical Starting Points with Plasmodium falciparum Transmission-Blocking Potential for Antimalarial Drug Discovery” (PLoS ONE, 2015)
Screen size: about 13,000 compounds; about 3,200 (25%) showed an effect of 50% or more. This is one part of the list.

tested on: P. falciparum stage V gametocytes; set-up: BacTiter-Glo ATP luminescence viability of purified stage V gametocytes in 384-well plates, per cent inhibition versus DMSO; settings: 48 h, 5 µM; inhibitor

| Structure (SMILES) | % Inhibition [%] |
| --- | --- |
| Cc1[nH]c(C)c(-c2ccc(S(=O)(=O)c3ccc(Cl)cc3)cc2)c(=O)c1Br [TCMDC-137414] | 77.4 |
| Nc1nccc2ccc(-c3ccc(NC(=O)Nc4cc(C(F)(F)F)ccc4F)cc3)cc12 [TCMDC-133422] | 80.96 |
| CC(C)N1CCN(C(CN2CCN(CCCOc3ccccc3-c3ccccc3)CC2)c2ccc(F)cc2)CC1 (stereo not drawn) [TCMDC-135499] | 44.69 |
| Clc1ccc(NC(=NCCCCCCCN=C(Nc2ccc(Cl)cc2)Nc2ccc(Cl)cc2)Nc2ccc(Cl)cc2)cc1 [TCMDC-137529] | 128.8 |
| Cc1ccccc1C(=O)NC(NC(=S)Nc1ccc([N+](=O)[O-])cc1)C(Cl)(Cl)Cl (centres unmarked) [TCMDC-124151] | -7.269 |
| COc1ccc2c(=O)c3ccc(OC)cc3[nH]c2c1 [TCMDC-132054] | 37.12 |
| CNC(=O)c1cc(Nc2nnc(-c3ccc(C)c(S(=O)(=O)NC4CCCCC4)c3)c3ccccc23)ccc1OC [TCMDC-125661] | -9.997 |
| CC(CN(C)C)C(=O)Nc1ccc(-c2ccc(-c3nc4ccccc4[nH]3)s2)cc1 (centres unmarked) [TCMDC-137100] | 21.36 |
| O=C(N[C@@H](Cc1cc(F)cc(F)c1)[C@H](O)CNCc1cccc(C(F)(F)F)c1)c1cc(C2CCCC2)cc(N2CCCC2=O)c1 [TCMDC-134677] | 4.624 |
| Cc1n[nH]c(C)c1C1CCN(CC2CCC(NC(=O)/C=C/c3ccc(Cl)c(Cl)c3)CC2)CC1 (centres unmarked) [TCMDC-139624] | 34.25 |
| Cc1ccc(OC2CCN(CCCCC3(C)C(=O)Nc4ccccc43)CC2)cc1 (centres unmarked) [TCMDC-140795] | -17.97 |
| Cc1cccc2nc(-c3ccc(-c4ccc(NC(=O)NCc5cccc(F)c5)cc4)s3)[nH]c12 [TCMDC-133286] | 5.156 |
| NC(=O)c1cccc(Nc2nccc(Nc3ccc(Oc4cccc(Cl)c4)c(Cl)c3)n2)c1 [TCMDC-138593] | -22.97 |
| Cc1ccccc1CNc1nccc(NCCC(=O)Nc2ccccc2)n1 [TCMDC-134913] | 50.88 |
| CC[C@H]1CN2CC[C@H]1C[C@H]2[C@H](O)c1cc(N2CCC3CCCCC3C2)nc2ccc(OC)cc12 (stereo partly drawn) [TCMDC-141440] | 90.7 |
| COc1cc2nc(N3CCC(CNC(=O)/C=C/c4cccc(C)c4)CC3)nc(N)c2cc1OC [TCMDC-138156] | -2.985 |
| COc1ccc(Nc2nccc(NCC(O)c3ccc(C(F)(F)F)cc3)n2)cc1 (centres unmarked) [TCMDC-136595] | -79.42 |
| CC[C@H]1CN2CC[C@@H]1C[C@H]2[C@H](O)c1ccnc2ccc(Cl)cc12 [TCMDC-141353] | -5.728 |
| Nc1ncc(-c2ccc(F)cc2)cc1-c1nc2ccc(Cl)cc2[nH]1 [TCMDC-138810] | -32.19 |
| COc1cc2nc(N3CCC(CNC(=O)c4ccc(-c5ccc(-c6noc(C)n6)cc5C)cc4)CC3)nc(N)c2cc1OC [TCMDC-138155] | 105.9 |
| N#Cc1ccc(-c2ccc(C(=O)NC3CCN(CCN4CCC(c5cn(CCOC6CCCCO6)c6ccccc56)CC4)CC3)cc2)cc1 (centres unmarked) [TCMDC-138855] | 104.1 |
| O=C(Nc1nc2cc(S(=O)(=O)NCc3ccc(Cl)c(Cl)c3)ccc2n1CCCn1ccnc1)c1ccc(Cl)cc1 [TCMDC-141625] | -7.697 |
| CC(C)(Oc1c(C2CCN(CCCCNC(=O)c3ccc(-c4ccc(C#N)cc4)cc3)CC2)ccc2c1CCCC2)C(N)=O [TCMDC-134828] | 39.17 |
| CCOc1ccc(Br)cc1/C=C/C(=O)Nc1ccc2c(c1)CN(C)CCC2 [TCMDC-133944] | 3.1 |

| Structure (SMILES) | % Inhibition [%] |
| --- | --- |
| O=C(c1cc(C(=O)NC2CCCCC2)c(=O)n(C2CCCCC2)c1)c1cc(F)ccc1O [TCMDC-124525] | 20.48 |
| CN(C)Cc1ccc(-c2ccc3c(Nc4ccc(Oc5ccccc5)cc4)ccnc3c2)o1 [TCMDC-138401] | -9.57 |
| CCCCCCN1CCC(NCc2ccc(C)cc2)CC1 [TCMDC-141667] | -37.31 |
| OCCN1CCN(C2Cc3ccc(F)cc3Sc3ccc(Cl)cc32)CC1 (centres unmarked) [TCMDC-123467] | 11.59 |
| NCCNc1ccc([N+](=O)[O-])cc1C(=O)Nc1cccc(C(F)(F)F)c1 [TCMDC-123677] | 3.903 |
| CCCCCCCNc1cc(C)nc2ccc(OC)cc12.Cl [TCMDC-137622] | 19.17 |
| Cc1cccn2c(=O)c3cc(C(=O)NCc4cccnc4)c(=N)n(CCc4ccccc4)c3nc12 [TCMDC-125663] | 86.68 |
| CCCN1CCC(NCc2cn(C)nc2-c2ccc(Oc3ccccc3)cc2)CC1 [TCMDC-124676] | 46.58 |
| O=C(C=Cc1ccc(F)cc1)N1CCN(S(=O)(=O)c2ccc(Cl)cc2)CC1 [TCMDC-125028] | 63.42 |
| CC[C@H]1CN2CC[C@H]1C[C@H]2[C@H](O)c1cc(-c2ccccc2C(F)(F)F)nc2ccc(OC)cc12 [TCMDC-141198] | -3.019 |
| CN1CCCC1CCNc1ncc2c(-c3ccc(NC(=O)Nc4cc(C(F)(F)F)ccc4F)c(F)c3)nn(C)c2n1 (centres unmarked) [TCMDC-141610] | 99.17 |
| CCCC(C)Nc1nc(C)cc(N[C@@H](CC(C)C)C(=O)NCCc2ccccc2)n1 (some centres unmarked) [TCMDC-134769] | -46.8 |
| COc1ccc2[nH]cc(C3CCN(CCCCCNC(=O)c4ccc(-c5ccccc5)cc4)CC3)c2c1 [TCMDC-139053] | 30.55 |
| CC(C)CCN1CCCN(Cc2ccc(C(=O)Nc3ccc(Cl)cc3)cc2)CC1 [TCMDC-136413] | 0.3374 |
| Cc1cc(-c2c[nH]c3ncc(-c4cccc5ncccc45)cc23)ccc1C(=O)O.O=C(O)C(F)(F)F [TCMDC-136377] | 16.5 |
| Cc1ccc(Nc2nc(C)cc(Nc3cccc(NS(C)(=O)=O)c3)n2)cc1 [TCMDC-133449] | 22.69 |
| CC(Cc1ccc(CNC(=O)c2ccc(CC(C)NCCc3cccc(Cl)c3)cc2)cc1)NCCc1cccc(Cl)c1 (stereo not drawn) [TCMDC-139659] | 108.3 |
| COc1ccc(Nc2nccc(-c3c(-c4cccc(NC(=O)c5c(F)cccc5F)c4)nn4ccccc34)n2)cc1Cl [TCMDC-135970] | -50.42 |
| CCOc1ccc(-c2nonc2NC(=O)c2ccc(OC)cc2)cc1OCC [TCMDC-125208] | 49.87 |
| Cc1cc(N2CCCC2)nc(Nc2ccc(NC(=O)c3cccc(F)c3)cc2)n1 [TCMDC-124709] | -4.91 |
| CC(C)c1ccc(NC(=O)c2ccc(CN3CCCN(Cc4cccc(Cl)c4)CC3)cc2)cc1 [TCMDC-136418] | 3.705 |
| COC(=O)c1cccc(CNCc2ccc(-c3ccc(-c4nc5cc(F)ccc5[nH]4)cc3)cc2)c1.O=C(O)C(F)(F)F [TCMDC-132953] | 44.17 |
| COc1cc(C=CC(=O)NC2CCC(CN3CCC(c4c[nH]c5ccccc45)CC3)CC2)cc(OC)c1 (stereo not drawn) [TCMDC-139947] | 16.96 |
